Measured values as given in PubChem BioAssay.
The source made the active and inactive calls.

experiment: osmotic lysis modulators in infected erythrocytes, primary screen, PSAC antagonist project, cell-based, P. falciparum Indochina, OD700, 3 h (AID 1156); details: higher = more signal, called active from +8 up or from −8 down

z-score, inactive:
CCOC(=O)[C@H](Cc1ccccc1)NC(=O)CCC1CC(OC(=O)NCc2cccc3ccccc23)CC2(CCCC(COC(=O)NCc3cccc(C(F)(F)F)c3)O2)O1 (stereo partly drawn) 0.654, COC(=O)CC=C[C@@H](C)[C@@H](C=NOC(C)CN1CCCc2nc(C)c(C)cc21)OC (stereo partly drawn) -0.17, COC(=O)[C@@H]1CC[C@H](C)[C@@H](c2ccc(C)cc2)N1C(=O)c1ccc(C=NO[C@H](C)c2cn([C@H](CO)Cc3ccccc3)nn2)cc1 1.91, CO[C@@H]1C=CCC(=O)N[C@@H](C)C(=O)OC[C@@H](OC)[C@H](C)CCCC(=O)OC[C@H]1C -0.683, COc1ccc(O[C@H]2C=C[C@@H](c3ccccc3)O[C@@H]2CON=C(C)C)cc1 -0.541, CCOC(=O)[C@H](CC(C)C)NC(=O)CCC1CC(OC(=O)NCc2cccc3ccccc23)CC2(CCCC(COC(=O)NCCOC)O2)O1 (stereo partly drawn) -0.283, CCCCC#C[C@@H]1C=C[C@H](Oc2ccc(C(=O)OC)cc2)[C@@H](COC(=O)OCC)O1 0.77, Cc1ccc(S(=O)(=O)n2c3ccccc3c3nnc(C(=O)c4ccccc4)nc32)cc1 -0.0784, COc1ccc(O[C@H]2C=C[C@@H](c3ccccc3)O[C@@H]2CON=CC[C@@H]2C=C[C@H](OC(C)=O)[C@@H](COC(C)=O)O2)cc1 1.07, O=C(NN=C1C[C@@H](O)[C@@H](O)[C@@H]2[C@@H]3C(=O)N(Cc4ccccc4)C(=O)[C@@H]3CC[C@@H]12)OCc1ccccc1 0.458, COc1ccc(O[C@H]2C=C[C@@H](c3ccccc3)O[C@@H]2COC(=O)CCC(C)=NO[C@@H]2O[C@H](COC(C)=O)[C@@H](OC(C)=O)[C@H](OC(C)=O)[C@H]2OC(C)=O)cc1 1.1, CO[C@H]1COC(=O)CC=C[C@H](C)[C@@H](OC)COC(=O)[C@@H](C)NC(=O)CC=C[C@@H]1C -0.372, CC(C)[C@@H](OCc1ccccc1)[C@H](C)C=NOC[C@@H](O)COCc1ccco1 -0.302, CCCCC#C[C@@H]1C=C[C@H](OC(C)=O)[C@@H](COC(C)=O)O1 -0.89, CO[C@@H]1COC(=O)[C@@H](C)COC(=O)[C@@H](C)NC(=O)CC=C[C@@H]1C 0.645, C[C@H]1Cc2c(COc3ccccc3)nc3c(c2CO1)CN(CCOc1ccccc1)CC3 1.68, CCCNC(=O)OC[C@H]1O[C@H](CCON=C(C)CCC(=O)OC[C@H]2O[C@H](c3ccccc3)C=C[C@@H]2Oc2ccc(OC)cc2)C=C[C@@H]1Oc1ccc(OC)cc1 0.753, CCOC(=O)NN=C1C[C@@H](O)[C@@H](O)[C@@H]2[C@@H]3C(=O)N(C(C)(C)C)C(=O)[C@@H]3CC[C@H]12 0.786, C[C@@H](ON=C1[C@H]2CCn3c(=O)n(-c4ccccc4)c(=O)n3[C@H]2[C@H](O)[C@@H]2O[C@H]12)c1cn([C@@H]2COC[C@H]2O)nn1 0.0251, COc1ccc(COC(=O)NN=C2C[C@@H](O)[C@@H](O)[C@@H]3[C@@H]4C(=O)N(C5CCCCC5)C(=O)[C@@H]4CC[C@H]23)cc1 0.103, CC(=O)OC[C@H]1O[C@H](C#Cc2ccccc2)C=C[C@@H]1OC(C)=O -0.0923, O=C1CCCC=C1C(CCc1ccccc1)OC(=O)c1ccc(Br)cc1 (stereo not drawn) -0.295, CCN1C(=O)[C@@H]2[C@H]3C(=CC[C@@H]2C1=O)C1(OCCCO1)[C@H]1O[C@H]1[C@H]3O 1.38, O=C1[C@H]2[C@H]3[C@H](O)[C@H](O)CC(=NOCc4ccccc4)[C@@H]3CC[C@H]2C(=O)N1C[C@@H]1CCCO1 -0.335, COC(=O)[C@H]1O[C@@H](c2c(OC)c(OC)c(C)c(OC)c2OC)[C@H](C)[C@@H](O)[C@H]1C 0.92, C#CCCCON=C1C[C@@H](O)[C@@H](O)[C@@H]2[C@@H]3C(=O)N(C(C)(C)C)C(=O)[C@@H]3CC[C@H]12 -0.342, C=CC[C@@H]1C=C[C@H](ON=C(C)CCN2CCc3nc(-c4ccccc4)c(-c4ccccc4)cc3C2)[C@@H](CO)O1 0.85, CC(C)=CCCC(C)=CCON=C1C[C@@H](O)[C@@H](O)[C@@H]2[C@@H]3C(=O)N(Cc4ccccc4)C(=O)[C@@H]3CC[C@H]12 0.957
